Data reported in ChEMBL document CHEMBL3433997, “St. Jude Leishmania screening dataset” (2016).

Key:
Assay type in all cases: functional
[1] = molecular target: Solute carrier family 2, facilitated glucose transporter member 1 (Homo sapiens) (UniProt P11166); experiment: ST_JUDE_LEISH: Cytotoxicity at 2uM final concentration against transgenic Leishmania Mexicana promastigotes LmGLUT1 that are glucose transport deficient and complemented with the human glucose transporter GLUT1. Activity is measured by DNA content using SYBR green in vitro
Solute carrier family 2, facilitated glucose transporter member 1 (Homo sapiens), sequence (P11166 whole entry): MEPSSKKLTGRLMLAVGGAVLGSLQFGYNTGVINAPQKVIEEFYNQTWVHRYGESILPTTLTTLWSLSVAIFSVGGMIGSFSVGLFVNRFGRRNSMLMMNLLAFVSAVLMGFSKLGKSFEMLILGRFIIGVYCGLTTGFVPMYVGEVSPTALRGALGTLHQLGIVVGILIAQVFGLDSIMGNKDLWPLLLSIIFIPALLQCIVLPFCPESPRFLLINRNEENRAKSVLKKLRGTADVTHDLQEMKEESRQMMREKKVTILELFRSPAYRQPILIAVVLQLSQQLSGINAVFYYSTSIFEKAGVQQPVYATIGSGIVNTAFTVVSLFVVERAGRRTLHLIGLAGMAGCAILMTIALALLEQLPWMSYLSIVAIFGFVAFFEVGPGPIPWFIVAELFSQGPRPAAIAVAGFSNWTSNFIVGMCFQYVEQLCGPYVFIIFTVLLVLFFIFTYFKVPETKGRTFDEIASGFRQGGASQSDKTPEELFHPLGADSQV

[2] = molecular target: Hexose transporter 1 (Plasmodium falciparum) (UniProt O97467); experiment: ST_JUDE_LEISH: Cytotoxicity at 2uM final concentration against transgenic Leishmania Mexicana promastigotes LmPfHT that are glucose transport deficient and complemented with the Plasmodium falciparum hexose transporter. Activity is measured by DNA content using SYBR green in vitro
[3] = molecular target: Glucose transporter (Leishmania mexicana) (UniProt O61059); experiment: ST_JUDE_LEISH: Cytotoxicity at 2uM final concentration against transgenic Leishmania Mexicana promastigotes LmGT2 that are glucose transport deficient and complemented with the L. Mexicana glucose transporter 2. Activity is measured by DNA content using SYBR green in vitro

CCCN(CC1CC1)c1ncc(-c2ccccc2CNCc2ccccc2O)cn1
inhibition [1]: 11.8%
inhibition [2]: 8.72%
inhibition [3]: 4.56%

Cc1ccc(C(=O)Nc2ccc(Nc3ccnc4cc(-c5nccs5)ccc34)cc2O)cc1
inhibition [1]: 6.24%
inhibition [2]: 3.22%
inhibition [3]: 1.89%

N#Cc1ccc(NC2(C(=O)N3CCN(c4cccc(Cl)c4)CC3)CC2)c2ccccc12
inhibition [1]: 2.79%
inhibition [2]: 2.36%
inhibition [3]: 0.86%

CCC(CO)NCC(O)Cn1c2ccc(Cl)cc2c2cc(Cl)ccc21 (stereo unspecified)
inhibition [1]: 4.65%
inhibition [2]: 5.96%
inhibition [3]: 2.18%

CCC(C)NCCC(c1ccccc1)c1ccccc1O (stereo unspecified)
inhibition [1]: 5.11%
inhibition [2]: 4.69%
inhibition [3]: 4.41%

COc1ccc2nccc(NCC3(O)CCN(CCc4ccc5c(c4)OCCO5)CC3)c2n1
inhibition [1]: 4.99%
inhibition [2]: 4.58%
inhibition [3]: 0.15%

COc1cc(Cc2cnc(N)nc2N)cc(OC(C)C)c1OC
inhibition [1]: -0.55%
inhibition [2]: 0.72%
inhibition [3]: -0.54%

Fc1cc(Cl)ccc1Nc1ccnc2cc(-c3ccc(CN4CCSCC4)o3)ccc12
inhibition [1]: 1.72%
inhibition [2]: 3.56%
inhibition [3]: 8.14%

CN(C)Cc1cccc(-c2cnc(N)c(-c3nc4cc(S(C)(=O)=O)ccc4[nH]3)c2)c1
inhibition [1]: 2.57%
inhibition [2]: 5.29%
inhibition [3]: 3.97%

O=C(/C=C/c1ccc(Cl)c(Cl)c1)NCCCCCCN1CCN(C(=O)Nc2ccc(F)c(Cl)c2)CC1
inhibition [1]: 13.8%
inhibition [2]: 11.5%
inhibition [3]: 14.1%

COc1ccc2nc3cc(Cl)ccc3c(NCCN3CCN(C)CC3)c2c1
inhibition [1]: 4.56%
inhibition [2]: 3.95%
inhibition [3]: 3.79%

Cc1cccc2nc(-c3ccc(-c4ccc(CN5CCCCC5CO)cc4)cc3)[nH]c12 (stereo unspecified)
inhibition [1]: 27.8%
inhibition [2]: 31.6%
inhibition [3]: 19.5%

Cc1cccc(N2CCN(C3CCC(NC(=O)c4cc5ccccc5[nH]4)CC3)CC2)c1C (stereo unspecified)
inhibition [1]: 2.31%
inhibition [2]: 1.82%
inhibition [3]: 1.43%

C=CCc1ccccc1OCC(O)CN(C1CCCCC1)C1CCCCC1 (stereo unspecified)
inhibition [1]: -1.79%
inhibition [2]: -2.31%
inhibition [3]: 5.77%

COc1cc2nc(SCC(C)C)n(CCCn3ccnc3)c(=N)c2cc1OC
inhibition [1]: 3.51%
inhibition [2]: 6.49%
inhibition [3]: 3.6%

COc1ccc(N2CCN(CCCCNC(=O)c3ccc(NC(=O)c4ccc(Cl)cc4)cc3)CC2)c(OC)c1
inhibition [1]: 9.13%
inhibition [2]: 8.66%
inhibition [3]: 8.5%

CCN(CC)CCCC(C)Nc1c(-c2ccc(Br)cc2)cnc2ccccc12 (stereo unspecified)
inhibition [1]: 57.5%
inhibition [2]: 14.4%
inhibition [3]: 3.73%

O=C(Nc1ccc(-c2nc3ccccc3[nH]2)cc1)c1cncc(Br)c1
inhibition [1]: 4.2%
inhibition [2]: 2.44%
inhibition [3]: 1.81%

Cc1oc(-c2cccc(Oc3ccccc3)c2)nc1CN(Cc1cnn(C)c1)C(C)C
inhibition [1]: 1.56%
inhibition [2]: 1.15%
inhibition [3]: 1.83%

CCCCNC(=O)[C@H](CC1CCCCC1)NC(=O)c1ccc(O)c(-c2ccc(OC)cc2)c1
inhibition [1]: 2.45%
inhibition [2]: 2.88%
inhibition [3]: 4.23%

COc1cc(NC(=O)/C=C/c2cc(F)cc(F)c2F)cc(OCCN2CCN(CCN3CCOCC3)CC2)c1
inhibition [1]: 3.46%
inhibition [2]: 1.58%
inhibition [3]: 2.54%

Oc1cc2c(cc1CN1CCN(Cc3ccccc3F)CC1)CCC2
inhibition [1]: 1.19%
inhibition [2]: -1.37%
inhibition [3]: 2.62%

Cc1cccc2nc(-c3cccc(-c4cccc(CN5CCCC5CN)c4)c3)[nH]c12 (stereo unspecified)
inhibition [1]: -0.26%
inhibition [2]: -1.1%
inhibition [3]: -2.17%

COc1ccc(-c2cccc(NC(=O)c3ccc(C#N)cc3)c2)cc1CN(C)CCN(C)C
inhibition [1]: 2.8%
inhibition [2]: 2.9%
inhibition [3]: 0.41%

COc1ccc(CN2CCCN(Cc3cccc(NC(=O)c4ccc(-c5ccccc5)cc4)c3)CC2)cc1
inhibition [1]: -0.75%
inhibition [2]: -1.14%
inhibition [3]: -4.3%

O=C(Nc1ccc(-c2ccccc2)cc1)Nc1cccc(Cn2cnc(N3CCCNCC3)cc2=O)c1
inhibition [1]: 5.12%
inhibition [2]: 4.17%
inhibition [3]: 4.86%

CCn1cc(-c2nc(-c3cc(OC)cc(OC)c3)no2)c(=O)c2ccccc21
inhibition [1]: 12.3%
inhibition [2]: 6.39%
inhibition [3]: 2.79%

CN(C(=O)C1(c2ccc(Cl)cc2)CC1)C1CCN(CCCCCNC(=O)/C=C/c2ccc(Cl)c(Cl)c2)CC1
inhibition [1]: 0.14%
inhibition [2]: -0.37%
inhibition [3]: 4.56%

OCC1CCN(Cc2cccc(C#Cc3cc4ncnc(Nc5ccc(OCc6cccc(F)c6)c(Cl)c5)c4s3)n2)CC1
inhibition [1]: 14.1%
inhibition [2]: 8.82%
inhibition [3]: 9.61%

Clc1ccc(-c2ccc(C=NNc3nc(=Nc4ccccc4)[nH]c(=Nc4ccccc4)[nH]3)o2)cc1Cl
inhibition [1]: -3.26%
inhibition [2]: -1.12%
inhibition [3]: 7.88%

Cc1[nH]c(C)c(-c2ccc(OCc3cc(F)cc(F)c3)nc2)c(=O)c1Cl
inhibition [1]: 5.4%
inhibition [2]: 4.58%
inhibition [3]: 2.08%

COCCCNC(=O)[C@H]1CNCCN1C(=O)c1ccccc1
inhibition [1]: 1%
inhibition [2]: 0.97%
inhibition [3]: 3.67%

CCCC(C)NC(=O)C(N)Cc1cccc(I)c1 (stereo unspecified)
inhibition [1]: 1.78%
inhibition [2]: -1%
inhibition [3]: 1.85%

CCN(CC)Cc1ccc2c(=O)cc(CCc3cccc(F)c3F)n(CC(=O)N(Cc3ccc(-c4ccc(C(F)(F)F)cc4)cc3)C(C)C)c2c1
inhibition [1]: 1.44%
inhibition [2]: 2%
inhibition [3]: -0.21%

CCc1cc(=O)[nH]c(-n2nc(C)cc2NC(=O)CC(c2ccccc2)c2ccccc2)n1
inhibition [1]: 11.2%
inhibition [2]: 15.2%
inhibition [3]: -1.68%

CCOc1c(CNCCCNc2nc3ccccc3[nH]2)cc(I)cc1OC
inhibition [1]: 1.59%
inhibition [2]: 1.56%
inhibition [3]: 2.86%

Cc1ccc(S(=O)(=O)NC2=NC(=N)N(OCc3ccc(Cl)c(Cl)c3)C(C)(C)N2)cc1
inhibition [1]: 12.6%
inhibition [2]: 13.6%
inhibition [3]: 13.9%
